Among the data in PubChem BioAssay (NCI) are growth inhibition values, retold here.

Compounds without any hit were thinned out: in the full panel of roughly 79,000, 15% have a hit. Values without a mark were called inactive. The source made the active and inactive calls. No stated cut-off is given here; in the data, active means growth inhibition above about 70%; inactive means the rest.

Experiment [1] in a line: NCI Yeast Anticancer Drug Screen. Data for the rad50 strain (AID 155).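 Further: 0% = growth of vehicle-only cultures of the same strain.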 To be noted: S. cerevisiae rad50 strain growth inhibition; at 50.0 µM; active compounds read high. In short, it runs like this: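 Relative growth inhibition (compound vs vehicle) was measured in yeast with a defined repair-gene alteration.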
Experiment [2] can be described thus: NCI Yeast Anticancer Drug Screen. Data for the mec2-1 strain (AID 157). The note with it: S. cerevisiae mec2-1 strain, at 50.0 µM, active compounds read high. In short, it runs like this: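 Vehicle-treated cultures served as reference for growth inhibition of compound-exposed mec2-1 yeast.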
Experiment [3] in a line: NCI Yeast Anticancer Drug Screen. Data for the sgs1 mgt1 strain (AID 161).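 Further: 0% = growth of cultures given vehicle only.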 To be noted: S. cerevisiae sgs1 mgt1 strain, at 50.0 µM, active compounds read high. In short, it runs like this:
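Test agents were incubated with a DNA-repair-mutant yeast strain. Growth was then read and compared against vehicle-treated controls.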

Experiment [4] can be described thus: NCI Yeast Anticancer Drug Screen. Data for the cln2 rad14 strain (AID 165).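 Further: 0% = growth equal to vehicle treated cultures.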 To be noted: S. cerevisiae cln2 rad14 strain, at 50.0 µM, active compounds read high. The method, boiled down: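 Each compound was tested on cln2 rad14 yeast. Inhibition of growth was calculated against vehicle-exposed controls.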
Experiment [5] is described as follows: NCI Yeast Anticancer Drug Screen. Data for the bub3 strain (AID 167). The note with it: S. cerevisiae bub3 mutant strain, at 50.0 µM, active compounds read high. The method, boiled down:
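Screening used yeast with an engineered genetic alteration affecting cell cycle control. Compound-exposed cultures were compared with vehicle cultures, and reduced growth was taken as inhibition.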

A short description of experiment [6]: NCI Yeast Anticancer Drug Screen. Data for the mlh1 rad18 strain (AID 175). To be noted: S. cerevisiae mlh1 rad18 strain growth inhibition; at 50.0 µM; active compounds read high. The method, boiled down:
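Vehicle-treated cultures served as the reference for growth inhibition in a yeast strain carrying DNA damage repair alterations exposed to each compound.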

With `Nc1ccc2c(=O)[nH][nH]c2c1`, the growth inhibition was -26.6% in experiment [1]; -40.5% in experiment [2]; -25% in experiment [3]; 10.8% in experiment [4]; -25.2% in experiment [5]; -9.2% in experiment [6].

On to `[C-]#[N+]C([N+]#[C-])=C(C)OCC`, for which the growth inhibition in experiment [1] is 7.9%; in experiment [2], 5.1%; in experiment [3] it was -5.2%; in experiment [4], 10.8%; in experiment [5] it was 21.6%; in experiment [6] it was 2.5%.

`CCC(=O)OC1(c2ccccc2)C(CN(C)C)CCCC1CN(C)C` (stereo unspecified): the growth inhibition in experiment [1] is -11.2%; in experiment [2] it was -17.6%; in experiment [3], -22.2%; in experiment [4] it was -47.9%; in experiment [5], 2.85%; in experiment [6], -14.9%.

For the molecule `CC(=O)/C=C1/NC(C(=O)c2ccccc2)=CNC1c1ccccc1` (stereo unspecified), the growth inhibition is 4.95% in experiment [1]; 3.75% in experiment [2]; 20.6% in experiment [3]; -14.5% in experiment [4]; 9.95% in experiment [5]; 18.8% in experiment [6].

For `Cc1ccc2c(c1)C(=O)/C(=N/Nc1ccc(Cl)cc1)CCO2`, the growth inhibition was 7.65% in experiment [1]; -16.1% in experiment [2]; 6.2% in experiment [3]; -2% in experiment [4]; 6.8% in experiment [5]; 4.65% in experiment [6].

Regarding `CCCCCCCCCCCCCCCC[N+]1(CC)CCSCC1`, the growth inhibition in experiment [1] was 96.6% (active); in experiment [2], 97.9% (active); in experiment [3], 97.2% (active); in experiment [4], 97.5% (active); in experiment [5] it was 97.1% (active); in experiment [6], 97.8% (active).

Regarding `Cc1cc(C)c(NC(=O)C(C)(C)C)c(C)c1`, the growth inhibition in experiment [1] was -7.15%; in experiment [2], -12.9%; in experiment [3], -17.7%; in experiment [4], -48.9%; in experiment [5], 10.2%; in experiment [6], -2.2%.

Turning to `Cc1cc(C(=O)C[n+]2ccccc2)c(CN2C(=O)c3ccccc3C2=O)c(=O)n1C`, the growth inhibition in experiment [1] is 14.8%; in experiment [2], -14.3%; in experiment [3] it was -3.9%; in experiment [4] it was -19.1%; in experiment [5] it was 6.3%; in experiment [6], 6.55%.

In the case of `Cc1nc(-n2nc(-c3ccccc3)cc2-c2ccccc2)sc1C(=O)/C=C/c1ccccc1`, the growth inhibition in experiment [1] was 6.95%; in experiment [2], 18.9%; in experiment [3] it was 14.7%; in experiment [4] it was 9.1%; in experiment [5], 29.6%; in experiment [6], 12.9%.

In the case of `O=C1c2cccc3c([N+](=O)[O-])ccc(c23)C(=O)N1CC1CCCO1` (stereo unspecified), the growth inhibition in experiment [1] is 71.3% (active); in experiment [2], 51%; in experiment [3] it was 87.1% (active); in experiment [4], 40.8%; in experiment [5] it was 51.8%; in experiment [6], 73.5% (active).

In the case of `OCC(O)C(O)C(O)C(O)C(O)[C@@H](O)c1nc2ccccc2[nH]1` (stereo partly specified), the growth inhibition in experiment [1] is -9.2%; in experiment [2], -5.4%; in experiment [3] it was -12.3%; in experiment [4], -16.9%; in experiment [5], 50.1%; in experiment [6], 6.6%.

Turning to `CC1(C)Cc2cccc(OC(=O)NO)c2O1`, the growth inhibition in experiment [1] was -0.65%; in experiment [2], 24.4%; in experiment [3] it was 0.45%; in experiment [4] it was -37.8%; in experiment [5], -3.1%; in experiment [6], 9%.

With `NC(=O)C1CCCNC1` (stereo unspecified), the growth inhibition was -6.6% in experiment [1]; -6.65% in experiment [2]; -10.4% in experiment [3]; -13.6% in experiment [4]; 15.6% in experiment [5]; 6.85% in experiment [6].

As to `Cc1ccc2nc(-c3ccc4nc(-c5ccc(N=Nc6ccc(-c7nc8ccc(-c9nc%10ccc(C)c(S(=O)(=O)O)c%10s9)cc8s7)cc6)cc5)sc4c3)sc2c1S(=O)(=O)O`, the growth inhibition in experiment [1] is 12.7%; in experiment [2] it was -13%; in experiment [3] it was 21.4%; in experiment [4], -0.3%; in experiment [5], -3.2%; in experiment [6] it was -26.9%.

Take `Cc1cc(N)c(N=Cc2ccccc2[N+](=O)[O-])cc1C`: the growth inhibition in experiment [1] was 26.2%; in experiment [2] it was 11.5%; in experiment [3], 39.8%; in experiment [4] it was -58.8%; in experiment [5], 24.8%; in experiment [6], 20.9%.

For the molecule `CC(=O)OCC1OC(n2c(C)c(N=Nc3ccc(C)cc3)c(C)c(C#N)c2=S)C(OC(C)=O)C(OC(C)=O)C1OC(C)=O` (stereo unspecified), the growth inhibition in experiment [1] was -8.05%; in experiment [2], -14.4%; in experiment [3], 11.9%; in experiment [4] it was 2.65%; in experiment [5] it was -10.8%; in experiment [6] it was -2.75%.

For `CN(C)C(=O)c1ccccc1`, the growth inhibition in experiment [1] is 29.6%; in experiment [2], 6.25%; in experiment [3], -0.35%; in experiment [4] it was 13.9%; in experiment [5] it was -9.25%; in experiment [6] it was 1.55%.

For the molecule `COc1ccc(/C=N/NC(=O)NCCNCCO)cc1`, the growth inhibition is -16.6% in experiment [1]; -31.8% in experiment [2]; -32.8% in experiment [3]; -13.7% in experiment [4]; -39.5% in experiment [5]; -17.2% in experiment [6].

With `COC(=O)CCc1ccc(CCC(=O)OC)cc1`, the growth inhibition was -14.8% in experiment [1]; -37.1% in experiment [2]; -1.5% in experiment [3]; 4.2% in experiment [4]; -11.2% in experiment [5]; 9.7% in experiment [6].

As to `CC1=CC(=O)[C@@H]2C[C@H]1C2(C)C`, the growth inhibition in experiment [1] was 15.3%; in experiment [2] it was 12.8%; in experiment [3], -33.9%; in experiment [4], -2.9%; in experiment [5] it was -2.1%; in experiment [6] it was 22.2%.

Take `CNc1n[nH]c(-c2ccccc2)n1`: the growth inhibition in experiment [1] is 4.85%; in experiment [2] it was -17.5%; in experiment [3], 11.8%; in experiment [4], 11.9%; in experiment [5] it was 1.15%; in experiment [6], 1.8%.
